Shown are actives, neighbours in structure and some others; about 2.1% of the full set was active somewhere.
ROS inducer = cancer cell ROS induction; AID 624156; U2OS ROS induction, H2DCF-DA fluorescence; ROS induction (% of piperlongumine), % at 10 µM; actives 2% (n = 46,000); in the data active means ROS induction above about 79%, passing the limit was not always enough;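 further: 0% = DMSO vehicle median and 100% = reference compound median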
YB-1 expression = YB-1 expression inhibition | delta delta Cp (YB-1 minus CDIP) (concentration not given with the values) | actives 0.37% (n = 30,000) | U2OS, qRT-PCR YB-1 vs CDIP delta delta Cp, 16 h; active compounds read high; zero = DMSO, each unit about twofold;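 active means delta delta Cp rounded down to an integer at or above 3, about 3 SD of DMSO wells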;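 further: higher means less YB-1 transcript or more CDIP transcript relative to DMSO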
* = called active by the depositor; . = no result given.

SMILES	ROS inducer	YB-1 expression
COc1ccc(CN(C)C[C@@H]2Oc3ccc(NC(=O)Cc4cn(C)c5ccccc45)cc3C(=O)N([C@@H](C)CO)C[C@H]2C)cc1	32	0.13
C[C@H](CO)N1C[C@H](C)[C@H](CN(C)S(=O)(=O)c2cn(C)cn2)Oc2ccc(NC(=O)Nc3ccc(F)cc3)cc2CC1=O	-1	-0.092
COc1ccc2c(c1)c(C(=O)O)c(C)n2CCc1ccc(OC)c(OC)c1	24	-0.32
C[C@@H]1CCCCO[C@@H](CN(C)C(=O)C2CCCCC2)[C@@H](C)CN([C@H](C)CO)C(=O)c2cc(NC(=O)Nc3cccc4ccccc34)ccc2O1	102*	-0.12
CN(C(=O)c1ccccc1)c1ccccc1	4	.
Cc1cc2c(cc1S(=O)(=O)N1CCc3ccccc31)OCC(=O)N2	18	.
COc1ccc(NC(=O)Nc2ccc3c(c2)C(=O)N([C@H](C)CO)C[C@H](C)[C@H](CN(C)C(=O)Nc2ccc(OC)cc2)OCCCC[C@@H](C)O3)cc1	0	0.17
C[C@H](CO)N1C[C@H](C)[C@@H](CN(C)Cc2ccc(Cl)c(Cl)c2)Oc2c(NC(=O)c3ccc(-c4nccs4)cc3)cccc2C1=O	97*	-0.5
Cc1nc2c(cnn2-c2ccccc2)c(=O)n1NC(=O)Nc1ccc(Cl)c(Cl)c1	25	9.9*
C[C@@H]1CCCCO[C@H](CN(C)S(=O)(=O)c2ccc(F)cc2)[C@@H](C)CN([C@H](C)CO)C(=O)c2cc(NS(=O)(=O)c3cccs3)ccc2O1	23	-0.13
C[C@@H]1CCCCO[C@@H](CN(C)S(C)(=O)=O)[C@@H](C)CN([C@H](C)CO)C(=O)c2cc(NC(=O)Cc3ccccc3)ccc2O1	84*	-0.36
CCc1cccc(OCC(=O)Nc2ccc(S(=O)(=O)Nc3nccs3)cc2)c1	4	.
[N-]=[N+]=NCc1ccccc1C[C@@]1(C(=O)N2CCCCC2)N=C(c2ccc(OCCCO)cc2)O[C@@H]1c1ccccc1	53	0.036
COc1ccccc1-c1cc(C(F)(F)F)nc(S(=O)(=O)CCCC(=O)N2CCOCC2)n1	90*	.
Cc1ccn2cc(CCNS(=O)(=O)c3ccc(Cl)s3)nc2c1	0	.
C[C@H]1CN([C@@H](C)CO)C(=O)Cc2cc(NS(C)(=O)=O)ccc2O[C@@H]1CN(C)Cc1ccccc1	131*	-0.26
C=C1C(=O)O[C@H]2C1CCC(C)=C1C(=O)C=C(C)[C@@]12O (stereo not given in full)	69	0.18
CC(=O)N1CCN(CC(O)COc2ccc(C)cc2)CC1 (stereo not given)	-6	.
O=C1C2C3C=CC(C3)C2C(=O)N1Cc1ccccc1Cl (stereo not given)	-4	.
C[C@@H]1CCCCO[C@H](CN(C)Cc2ccc(C(=O)O)cc2)[C@@H](C)CN([C@H](C)CO)C(=O)c2cc(NC(=O)c3ccccc3)ccc2O1	28	-0.3
Cc1oc2cc(OC(C)C)ccc2c(=O)c1-c1ccc2c(c1)OCCO2	18	6.9*
COc1ccc(/C=C2\OC(=S)N(C)C2=O)cc1	-6	.
CCS(=O)CCSc1nc(-c2ccc(Br)cc2)cc(-c2ccccc2)c1C#N (stereo not given)	166*	.
CC1C2CC(C(S(=O)(=O)N3CCOCC3)C2=O)C1(C)C (stereo not given)	115*	-0.19
CCn1c(SCC(=O)N2CCN(c3ccccc3)CC2)nnc1-c1cc2cc(Cl)ccc2o1	-12	.
SMILES	ROS inducer	YB-1 expression
C=CCNC(=O)[C@H]1[C@@H]2C(=O)O[C@@H](c3ccccc3)[C@@H](c3ccccc3)N2[C@@H](c2ccccc2OCCO)[C@]12C(=O)N(C(=O)OCCOC)c1ccc(C#CC3=CCCCC3)cc12	177*	-0.11
COC(=O)c1cccc(-n2c(CCC(=O)O)ccc2-c2ccccc2)c1	-16	.
COC(=O)C1c2c(oc3cc(CO)cc(O)c3c2=O)C=CC1O (stereo not given)	137*	0.37
COc1ccc(C#Cc2cnc3c(c2)C(=O)N([C@H](C)CO)C[C@H](C)[C@H](CN(C)C(=O)Nc2ccccc2)O3)cc1OC	37	-0.056
COc1ccc(CN(C)C[C@H]2Oc3ccc(NC(=O)Cc4cn(C)c5ccccc45)cc3C(=O)N([C@H](C)CO)C[C@@H]2C)cc1	185*	-0.48
Cn1c2ccccc2c2cnn(CC(=O)N3CCCC3)c(=O)c21	-5	.
C[C@@H]1CN([C@H](C)CO)C(=O)c2cccc(NC(=O)NC3CCCCC3)c2O[C@@H]1CN(C)Cc1ccc(-c2ccccc2)cc1	101*	-0.21
COC(=O)c1cc(C)nc(Sc2ccccc2NC(=O)Nc2ccc(Cl)cc2)n1	39	0.1
Cc1ccc(C(=O)Nc2ccccc2C(=O)N2CCN(c3ccccc3)CC2)cc1S(=O)(=O)N1CCCCC1	144*	.
Cc1ccc(S(=O)(=O)Nc2ccc3c(c2)C(=O)N([C@H](C)CO)C[C@H](C)[C@@H](CN(C)S(=O)(=O)c2c(C)noc2C)OCCCC[C@@H](C)O3)cc1	12	-0.24
CCCc1cc(=O)[nH]c(/N=C(\N)Nc2cccc(C)c2)n1	-6	.
C[C@H]1CN([C@@H](C)CO)C(=O)c2cc(NC(=O)Cc3cn(C)c4ccccc34)ccc2O[C@@H]1CN(C)Cc1ccc(-c2ccccc2)cc1	153*	0.27
C=CCNC(=O)[C@H]1[C@@H]2C(=O)O[C@@H](c3ccccc3)[C@@H](c3ccccc3)N2[C@@H](c2ccccc2OCCO)[C@]12C(=O)Nc1ccc(C#CCC(C(=O)OC)C(=O)OC)cc12	185*	-0.41
COc1ccc(C(=O)Nc2ccccc2C(=O)NC(C(=O)O)C(C)C)cc1 (stereo not given)	-12	.
C=C1C(=O)O[C@@H]2C3O[C@]3(C)CC/C=C(/C)CC[C@@H]12 (stereo not given in full)	92*	-0.016
COc1ccc([Si](C)(C)[C@@H]2[C@@H](CCn3cc(CCO)nn3)O[C@]3(C(=O)N(Cc4ccc(N5CCC5=O)cc4)c4ccccc43)[C@H]2C)cc1	35	0.24
COc1ccc2c(Sc3ccc(Cl)cc3)c(C(=O)N(C)Cc3ccccc3)[nH]c2c1	-15	.
COCCOC(=O)N1C(=O)[C@@]2(c3cc(C#Cc4ccc(OC)cc4)ccc31)[C@H](c1ccccc1OCCO)N1[C@H](c3ccccc3)[C@H](c3ccccc3)OC(=O)[C@H]1[C@@H]2C(=O)NC[C@H](O)c1ccccc1	22	-0.57
CC(=O)Oc1ccc(C(=O)N2CCc3ccccc3C2)cc1	-12	.
CCC12CN(S(=O)(=O)c3ccccc3)CC(CC)(CN(S(=O)(=O)c3ccccc3)C1)C2=O	-9	.
CC(C)COc1ccc(OCC(C)C)c(N)c1	-11	.
Fc1ccc(-c2nc(-c3ccc(C(F)(F)F)cc3)no2)c(Cl)c1	-9	.
C[C@@H]1CN([C@H](C)CO)C(=O)Cc2cc(NC(=O)Cc3ccccc3)ccc2O[C@@H]1CN(C)Cc1ccc(Oc2ccccc2)cc1	95*	0.012
CCn1c(C(=O)N2CCC(C(=O)NCc3ccccc3)CC2)cc2sccc21	4	.
C[C@H](CO)N1C[C@H](C)[C@H](CN(C)C)Oc2c(NC(=O)c3ccncc3)cccc2C1=O	18	3.6*
SMILES	ROS inducer	YB-1 expression
FC(F)(F)c1ccc(N2CCN(Cc3cn[nH]c3-c3ccccc3)CC2)nc1	-18	.
O=S(=O)(c1ccc(-c2csc(Nc3ccc(Br)cc3)n2)cc1)N1CCCCC1	-2	.
CNC(=O)C(C)n1c2ccccc2c2nc(=O)cc(C)n21 (stereo not given)	-11	.
CS(=O)(=O)N(CC(=O)Nc1c(F)cccc1F)c1cccc(Cl)c1Cl	6	.
CCc1cc(=O)oc2c(C)c3occ(-c4ccc(Cl)cc4)c3cc12	14	.
C[C@H]1CN([C@@H](C)CO)C(=O)c2cccc(NC(=O)NC3CCCCC3)c2O[C@H]1CN(C)Cc1ccc(-c2ccccc2)cc1	12	-0.2
Cc1sc2ncnc(Sc3ncnc4sc(C)c(C)c34)c2c1C	-15	.
NC(=O)C1CCN(C(=O)CN2C(=O)/C(=C/c3ccccc3F)Sc3ccccc32)CC1	4	.
